Screening results (PubChem)
DT40 TDP1 CPT: qHTS for Inhibitors of human tyrosyl-DNA phosphodiesterase 1 (TDP1): qHTS in cells in presence of CPT | chicken DT40 Tdp1-/-;hTDP1 cells + 20 nM CPT, ATP luminescence, 48 h | Potency, µM (top dose mostly 46.2 µM), for the others: at the highest dose activity change, negative = growth inhibition, hits mostly inhibitors | 420,000 compounds, 12% hits | AID 686979, 2013; also: potency is read from the fitted curve at half-maximal effect; nearly all actives have a fitted effect of over 55% in size
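Chicken DT40 Tdp1-/- cells stably complemented with human TDP1 were seeded at 400 cells/well in medium containing 20 nM camptothecin, exposed to pin-transferred compounds, and grown at 37 °C for at least 48 hr. Viability was read as ATP luminescence.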
IL1B secr inh: qHTS for Inhibitors of Inflammasome Signaling: IL-1-beta AlphaLISA Primary Screen; THP-1 LPS/ATP IL-1B secretion, AlphaLISA, 16 h; active compounds read low; 360,000 compounds, 4.7% hits; AID 743279, 2014; activity change, % at 57.5 µM; in the data active = activity change below about -50%; inconclusive = mostly about -30% to -49%
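Secreted IL-1B measured by AlphaLISA bead assay after 16 h compound exposure of THP-1 cells; compounds (final up to 57.5 uM) added 1 h before LPS (250 ng/mL) and ATP (1.25 mM) stimulation; lower signal means less secretion.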
HT1080 IDH1KD tx: qHTS for induction of synthetic lethality in tumor cells producing 2HG: qHTS for the HT-1080-IDH1KD cell line; HT-1080 IDH1 knockdown viability, ATP luminescence, 48 h; Potency, µM (titrated, usually from 46.1 µM), without a hit: at the top dose activity, negative = toxicity, usual class: cytotoxic; 360,000 compounds, 2% hits;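 also: potency is read from the fitted curve at half-maximal effect; 0% = DMSO wells and -100% = cell-free medium wells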
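CellTiter-Glo luminescence after 48 h compound exposure at 37 degrees C of IDH1-knockdown HT-1080 cells in 5% FBS RPMI. %Activity scaled between DMSO wells and cell-free media wells, with curves fitted and assigned curve classes.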
HT1080NT lethal: qHTS for induction of synthetic lethality in tumor cells producing 2HG: qHTS for the HT-1080-NT fibrosarcoma cell line; 360,000 compounds, 1.6% hits; HT-1080-NT fibrosarcoma viability, CellTiter-Glo ATP luminescence, 48 h; Potency, µM (doses to about 46.1 µM), for inactives: top-dose activity, negative = less viability, usual class: cytotoxic;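 also: NT is the 2HG producing partner of a matched IDH1 knockdown line; potency is read from the fitted curve at half-maximal effect; 0% = DMSO-treated cells and -100% = media-only wells without cells; nearly all actives have a fitted effect of over 55% in size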
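Toxicity toward the 2HG-producing NT line was scored as %Activity, normalised to DMSO and no-cell wells, from CellTiter-Glo luminescence after 48 hours' treatment.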
TDP1 cell noCPT: qHTS for Inhibitors of human tyrosyl-DNA phosphodiesterase 1 (TDP1): qHTS in cells in absence of CPT. DT40 Tdp1-/- hTDP1 cells, no CPT, ATP luminescence, 48 h. Potency, µM (doses to about 46.2 µM), for the others: top-dose activity change, negative = growth inhibition, usual class: inhibitors. 420,000 compounds, 15% hits; also: potency is read from the fitted curve at half-maximal effect; nearly all actives have a fitted effect of over 55% in size
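Chicken DT40 Tdp1-/- cells stably complemented with human TDP1 were seeded at 400 cells/well with DMSO in place of 20 nM camptothecin. After compound pinning, cells grew at least 48 hr at 37 °C; viability read by CellTiter-Glo luminescence.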
Active calls of the source: *; [ ] = dose if it differs, or a comment. An excerpt weighted towards active compounds, which were near 19% of everything screened. Unless noted, calls follow the shape of the dose curve; as a rule, active = well fitted curve in the direction sought with a large enough effect; inconclusive = small, poorly fitted or top-dose-only effect, or another doubt; inactive = no such curve, though single readings can be large; an effect the other way counts as inactive or inconclusive. Unless noted, % is scaled to controls: 0 for no effect and ±100 for the full control effect.

CC(C)C(=O)Nc1cccc(-c2cnc3ccccc3n2)c1 was read as DT40 TDP1 CPT -18%, IL1B secr inh 22, HT1080 IDH1KD tx -5%, HT1080NT lethal 13% and TDP1 cell noCPT -24%.
For CS(=O)(=O)N(CC(=O)N/N=C/c1ccccc1C(=O)O)c1cccc(Cl)c1Cl the results were DT40 TDP1 CPT -14%, IL1B secr inh 18, HT1080 IDH1KD tx -9%, HT1080NT lethal 2% and TDP1 cell noCPT 0%.
Screening COc1ccc(OC)c(-n2c(SCC(C)=O)nnc2-c2cccc(S(=O)(=O)N(C)C)c2)c1 returned DT40 TDP1 CPT -15%, IL1B secr inh 18, HT1080 IDH1KD tx -1%, HT1080NT lethal 4% and TDP1 cell noCPT -18%.
For COCCNC(=O)NC(=O)CN1CCCc2ccccc21 the results were DT40 TDP1 CPT -12%, IL1B secr inh 19, HT1080 IDH1KD tx -3%, HT1080NT lethal -3% and TDP1 cell noCPT -8%.
Screening Cc1cc(C(=O)N2CCN(c3ccccc3)CC2)no1 returned DT40 TDP1 CPT 1%, IL1B secr inh -20, HT1080 IDH1KD tx 9%, HT1080NT lethal 1%[9.24 µM] and TDP1 cell noCPT 1%.
For O=C(Nc1ccncc1)c1ccc(Cl)c(Cl)c1 the results were DT40 TDP1 CPT -22%, IL1B secr inh inconclusive, HT1080 IDH1KD tx -15%, HT1080NT lethal -3% and TDP1 cell noCPT 12µM*.
Screening COc1ccc(/C=C/c2noc(-c3ccccc3O)n2)cc1 returned DT40 TDP1 CPT 6%, IL1B secr inh -24, HT1080 IDH1KD tx -28%, HT1080NT lethal -2% and TDP1 cell noCPT inconclusive.
For CNC(=O)/C(C#N)=C/c1ccc(-c2nc3ccccc3s2)o1 the results were DT40 TDP1 CPT -4%, HT1080 IDH1KD tx 25%, HT1080NT lethal 24% and TDP1 cell noCPT inconclusive.
Screening COc1ccc(CCNC(=O)c2nnn(-c3cc(C)cc(C)c3)c2N)cc1OC returned DT40 TDP1 CPT 15µM*, IL1B secr inh -3, HT1080 IDH1KD tx -4%, HT1080NT lethal -3% and TDP1 cell noCPT inconclusive.
Cc1noc(C)c1NC(=O)Nc1ccc2c(c1)C(=O)N([C@@H](C)CO)C[C@@H](C)[C@H](CN(C)C(=O)Nc1cccc3ccccc13)OCCCC[C@H](C)O2 was read as DT40 TDP1 CPT inconclusive, IL1B secr inh -13, HT1080 IDH1KD tx -1%, HT1080NT lethal -5% and TDP1 cell noCPT inconclusive.
For CC(C)N(C(=S)Nc1cccc(S(=O)(=O)N(C)C)c1)c1ccccc1 the results were DT40 TDP1 CPT inconclusive, IL1B secr inh 17, HT1080 IDH1KD tx 4%, HT1080NT lethal -6% and TDP1 cell noCPT inconclusive.
O=C(CSc1ncccn1)N/N=C/c1ccccc1[N+](=O)[O-] was read as DT40 TDP1 CPT 6%, IL1B secr inh 12, HT1080 IDH1KD tx 18%, HT1080NT lethal 4% and TDP1 cell noCPT -13%.
COCCNC(=S)N1CCC(Cc2ccccc2)CC1 was read as DT40 TDP1 CPT inconclusive, IL1B secr inh 6, HT1080 IDH1KD tx 5%, HT1080NT lethal 10% and TDP1 cell noCPT inconclusive.
Screening CCc1cc(C(=O)OC)c(NC(=O)CN2CCN(C(=O)C3CCCO3)CC2)s1 (stereo not drawn) returned DT40 TDP1 CPT -29%, IL1B secr inh 0, HT1080 IDH1KD tx -2%, HT1080NT lethal 0% and TDP1 cell noCPT -24%.
`O=C(Cn1cccc1C(=O)c1ccccc1)NCCC1=CCCCC1` gave DT40 TDP1 CPT 12%, IL1B secr inh 11, HT1080 IDH1KD tx -12%, HT1080NT lethal 1% and TDP1 cell noCPT -23%.
O=C(Nc1ccc2nccnc2c1)Nc1ccccc1Cl was read as DT40 TDP1 CPT 18µM*, IL1B secr inh inconclusive, HT1080 IDH1KD tx 1%, HT1080NT lethal 11% and TDP1 cell noCPT 15µM*.
COc1cccc(C2CNC3(CCCC(C)C3)c3[nH]c4ccccc4c32)c1OC (stereo not drawn) was read as DT40 TDP1 CPT inconclusive, IL1B secr inh inconclusive, HT1080 IDH1KD tx inconclusive, HT1080NT lethal inconclusive and TDP1 cell noCPT 23µM*.
`CCOC(=O)CNS(=O)(=O)c1cc(-c2nnc(Nc3ccc4c(c3)OCO4)c3ccccc23)ccc1C` gave DT40 TDP1 CPT inconclusive, IL1B secr inh -102*, HT1080 IDH1KD tx 1%, HT1080NT lethal 0% and TDP1 cell noCPT inconclusive.
For CCCN1CCN(C(=S)Nc2sc(CC)cc2C(=O)OC)CC1 the results were DT40 TDP1 CPT inconclusive, IL1B secr inh inconclusive, HT1080 IDH1KD tx -5%, HT1080NT lethal -11% and TDP1 cell noCPT inconclusive.
Screening O=C(CN1CCCCCC1)N1c2ccccc2Sc2ccccc21 returned DT40 TDP1 CPT 3%, IL1B secr inh -3, HT1080 IDH1KD tx -9%, HT1080NT lethal -19% and TDP1 cell noCPT -28%.
Cn1c(CNC(=O)c2ccccc2)nnc1SCC(=O)Nc1nccs1 was read as DT40 TDP1 CPT 15µM*, IL1B secr inh 33, HT1080 IDH1KD tx 8%, HT1080NT lethal 7% and TDP1 cell noCPT inconclusive.
CC(Sc1nnnn1-c1ccccc1)C(=O)NC1CCCC1 (stereo not drawn) was read as DT40 TDP1 CPT -6%, IL1B secr inh -13, HT1080 IDH1KD tx 7%, HT1080NT lethal 7% and TDP1 cell noCPT -12%.
Screening Fc1ccc(COc2ccc(Br)cc2CNCc2ccncc2)cc1 returned DT40 TDP1 CPT inconclusive, IL1B secr inh -79*, HT1080 IDH1KD tx inconclusive, HT1080NT lethal -19% and TDP1 cell noCPT inconclusive.
COc1cccc(NC(=O)CSC2=C(C#N)C(c3ccco3)C3=C(CCCC3=O)N2)c1 (stereo not drawn) was read as DT40 TDP1 CPT 3%, IL1B secr inh inconclusive, HT1080 IDH1KD tx 7.3µM*, HT1080NT lethal 9.2µM* and TDP1 cell noCPT -13%.
Screening O=C(c1ccccc1C(=O)N1CCN(c2ccc(F)cc2)CC1)N1CCN(c2ccc(F)cc2)CC1 returned DT40 TDP1 CPT inconclusive, IL1B secr inh -4, HT1080 IDH1KD tx -11%, HT1080NT lethal -7% and TDP1 cell noCPT 9.2µM*.
For CC1(C)CC2CC(C)(CN2S(=O)(=O)c2ccc(C(=O)Nc3cc(S(=O)(=O)N4CCOCC4)ccc3Cl)cc2)C1 (stereo not drawn) the results were DT40 TDP1 CPT 3.3µM*, IL1B secr inh 48, HT1080 IDH1KD tx 0%, HT1080NT lethal 11% and TDP1 cell noCPT 2.9µM*.
CN(C)c1ccc(/C=C/c2ccnc3ccc(F)cc23)cc1 was read as DT40 TDP1 CPT 13µM* and TDP1 cell noCPT 14µM*.
For Cc1cccc(-c2nc3ccccc3n2Cc2ccccc2)c1 the results were DT40 TDP1 CPT inconclusive and TDP1 cell noCPT 5.2µM*.
